Laboratory results as given in PubChem BioAssay (NCATS).
Inconclusive results are not listed. Entries that show only a call come without a potency. Activity calls are given as the source filed them. Calls follow the shape of the dose curve; as a rule, active = well fitted cell-killing curve with a large enough effect; inconclusive = small, poorly fitted or top-dose-only effect, or effect the other way; inactive = flat fitted curve, though single readings scatter.

The compounds below were run on CASKI (assay: Primary qHTS to identify gynecologic anti-cancer compounds using libraries of approved drugs and bioactive compounds (AID 1345084; also: nearly all actives have a fitted effect of over 55% in size)). Settings: Gynecologic cancer cell panel viability, ATPlite luminescence, 48 h; series mostly up to 57.5 µM.
In short: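 In this quantitative HTS, cell killing is estimated from loss of ATP-dependent luciferase light. Cells see five compound concentrations over a 48 h exposure.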
Potency is read from the fitted curve at half-maximal effect.

For `CC(C)(C)c1nnc(NS(=O)(=O)c2ccc(N)cc2)s1`, which Potency is on record?
The Potency was “inactive”.

How did the Potency turn out when `N=C(N)N` was run?
The Potency was “inactive”.

`Cc1ccc(C(=O)c2ccc(CC(=O)O)n2C)cc1` was tested. Which Potency did it give?
The Potency was “inactive”.

For `CCCCCCCC/C=C/C(=O)O`, which Potency is on record?
Its Potency is “inactive”.

For `O=C(/C=C/c1ccccc1)NCCO`, which Potency is on record?
Its Potency is “inactive”.

Which Potency does the source give for `COc1cc2c3cc1Oc1cc(ccc1O)C[C@@H]1c4c(cc(OC)c(O)c4Oc4ccc(cc4)C[C@@H]3N(C)CC2)CC[N+]1(C)C` here?
Its Potency is “inactive”.

Which Potency does the source give for `O=C(O)Cc1ccc2c(c1)C(=O)c1ccccc1CO2` here?
The Potency was “inactive”.

For `O=C(Nc1ccc(C(=O)O)c(O)c1)c1ccccc1`, which Potency is on record?
The Potency was “inactive”.

`CO[C@@]1(NC(=O)Cc2cccs2)C(=O)N2C(C(=O)O)=C(COC(N)=O)CS[C@@H]21` was tested. Which Potency did it give?
Its Potency is “inactive”.

How did the Potency turn out when `Nc1ccc(O)c(C(=O)O)c1` was run?
Its Potency is “inactive”.

Which Potency does the source give for `C=CCCCCCCCCC(=O)O` here?
Its Potency is “inactive”.

How did the Potency turn out when `Nc1c(CC(=O)O)cccc1C(=O)c1ccc(Br)cc1` was run?
The Potency was “inactive”.

How did the Potency turn out when `O=C(OCc1ccccc1)c1ccccc1` was run?
Its Potency is “inactive”.

How did the Potency turn out when `CCCCCCCCCCCCOCCO` was run?
Its Potency is “inactive”.

Which Potency does the source give for `CN(C)[C@@H]1C(=O)C(C(=O)NCN2CCCC2)=C(O)[C@@]2(O)C(=O)C3=C(O)c4c(O)cccc4[C@@](C)(O)C3C[C@@H]12` (stereo partly specified) here?
The Potency was “inactive”.

`O=C(O)Cc1ccc(-c2ccccc2)cc1` was tested. Which Potency did it give?
The Potency was “inactive”.

How did the Potency turn out when `Cc1c(Nc2ncccc2C(=O)O)cccc1C(F)(F)F` was run?
Its Potency is “inactive”.

With `CC(C(=O)O)c1ccc2c(c1)[nH]c1ccc(Cl)cc12` (stereo unspecified) as the compound, how does the Potency read?
The Potency was “inactive”.

Which Potency does the source give for `CCCOC(=O)c1ccc(O)cc1` here?
The Potency was “inactive”.

With `CCCCCCCCCCCC(=O)[O][Sn]([CH2]CCC)([CH2]CCC)[O]C(=O)CCCCCCCCCCC` as the compound, how does the Potency read?
The Potency was “inactive”.

Which Potency does the source give for `O=C(O)/C=C\C(=O)O` here?
The Potency was “inactive”.

`CCOC(=O)c1ccccc1O` was tested. Which Potency did it give?
Its Potency is “inactive”.

Which Potency does the source give for `Cc1c(N)c(=O)n(-c2ccccc2)n1C` here?
Its Potency is “inactive”.

For `C[N+]1(C)[C@@H]2CC(OC(=O)[C@H](CO)c3ccccc3)C[C@H]1[C@@H]1O[C@@H]12` (stereo partly specified), which Potency is on record?
The Potency was “inactive”.

For `c1ccc2sc(SSc3nc4ccccc4s3)nc2c1`, which Potency is on record?
The Potency was “inactive”.

Which Potency does the source give for `COc1cc(NC(C)CCCN)c2ncccc2c1` (stereo unspecified) here?
The Potency was “inactive”.

With `CCCC(=O)OC[C@@H](OC(=O)CCC)[C@@H](OC(=O)CCC)[C@H](Cn1c2nc(=O)[nH]c(=O)c-2nc2cc(C)c(C)cc21)OC(=O)CCC` as the compound, how does the Potency read?
Its Potency is “inactive”.

With `CC(=O)c1ccc(OCC(=O)N2CCCCC2)cc1` as the compound, how does the Potency read?
Its Potency is “inactive”.

Which Potency does the source give for `CCOc1ccc2nc(S(N)(=O)=O)sc2c1` here?
The Potency was “inactive”.

With `CN(C)CCn1nnnc1SCC1=C(C(=O)O)N2C(=O)[C@@H](NC(=O)Cc3csc(N)n3)[C@H]2SC1` as the compound, how does the Potency read?
The Potency was “inactive”.

`CCCCCCCCCCCCCCCC(=O)OC(C)C` was tested. Which Potency did it give?
Its Potency is “inactive”.

Which Potency does the source give for `CCCCCCCCCCCCCCCCCC(=O)O` here?
Its Potency is “inactive”.

`CNC(=O)c1c(I)c(NC(=O)CCCCC(=O)Nc2c(I)c(C(=O)O)c(I)c(C(=O)NC)c2I)c(I)c(C(=O)O)c1I` was tested. Which Potency did it give?
Its Potency is “inactive”.

`CCC1C(=O)OCC1Cc1cncn1C` (stereo unspecified) was tested. Which Potency did it give?
The Potency was “inactive”.

How did the Potency turn out when `Nc1ccc(C(=O)O)c(O)c1` was run?
Its Potency is “inactive”.

For `[O-][n+]1ccccc1SSc1cccc[n+]1[O-]`, which Potency is on record?
The Potency was 2.51 µM (active).
